# Assay results reported in ChEMBL document CHEMBL4513216, “Probing the Open Global Health Chemical Diversity Library for Multistage-Active Starting Points for Next-Generation Antimalarials” (ACS Infect Dis, 2020).
# About 8,600 (12%) of roughly 69,000 compounds showed an effect of 50% or more. Many of the other results were omitted from the sample, so strong results are more common in it than they were.
# System: Plasmodium berghei
# Experiment: Screen against P. berghei liver stage (PbLuc), transformed with Luciferase, at 10uM
# Assay type: functional, HepG2
# Conditions: tested at 10 uM
row,Structure (SMILES),INHIBITION
1,Cc1oncc1C(=O)N1CCC2(CC1)CC(N1CCOCC1)C2,-15.9%
2,CCC(O)CN1CCN(C(=O)CCSC)CC1 (stereo unspecified),68.2%
3,COc1ccc(-c2cn(CCn3c(C)cc(C)nc3=O)nn2)cn1,51.4%
4,O=C([C@@H]1COC[C@H]2CN(C3CCCC3)C[C@H]21)N1CCCO1,35.4%
5,COc1cccc(CC(=O)NC2CCCc3cn[nH]c32)c1 (stereo unspecified),33.4%
6,Cc1cc(NC(=O)N(Cc2ccc(C#N)cc2)C(C)C)no1,6.33%
7,Cc1nn(C)c2nc(N(Cc3ccncc3)CC3CCCO3)sc12 (stereo unspecified),-24%
8,COCCN1C2(CCN(Cc3nccs3)C2)c2ccccc2S1(=O)=O (stereo unspecified),14.8%
9,O=C(CNC(=O)Nc1c(F)cc(F)cc1-c1ccccc1)NC1CC1,3.93%
10,CCOc1ccc(CN[C@@H]2COC[C@H]2c2ccc(F)cc2)cc1,-16%
11,COc1c(CNCc2ccccc2Cn2ccnc2)c(C)nn1C,24%
12,COc1ccc(C)cc1C(=O)N1CCCC(n2cncn2)C1 (stereo unspecified),-16%
13,COc1ccc(CNC(=O)Nc2ccc(=O)n(C)c2)cc1,29%
14,O=C(C1CCCO1)N1CCc2ncnc(NC3CCC3)c2CC1 (stereo unspecified),-29.5%
15,COC(=O)[C@H](CCSC)NC(=O)Cn1ccc2c(Cl)cccc21,25%
16,CC(=O)NCC1CCC2(CCN(c3ncc(C)cn3)CC2)O1 (stereo unspecified),-4.21%
17,O=C([C@H]1COC[C@H]2CN(C3CCCCC3)C[C@H]21)N1CCOCC1,31.2%
18,Cc1nc(NC2CCS(=O)(=O)CC2)cc(C2CCCNC2)n1 (stereo unspecified),62.2%
19,Cc1ccnc(NCCSc2nccn2C)n1,65.6%
20,O=C(c1cnn(-c2ccccc2)n1)N1CCCC(n2cccn2)C1 (stereo unspecified),33.8%
21,OCC1CCCN1c1cc(NCc2ccccn2)ncn1 (stereo unspecified),-41.6%
22,CN(CC1COc2ccccc2O1)C(=O)C1=NN(C)C(=O)CC1 (stereo unspecified),25.7%
23,CC(C)CCn1c(=O)n(CCn2cccc2)c2cc(C(=O)O)cnc21,36.7%
24,Cn1ccnc1CN1C[C@@H]2[C@@H](C1)OCC(=O)N2CC1CCCC1,39.8%
25,CCC[C@@H]1CN(Cc2cc(OC)c3c(c2)OCO3)C[C@H]1C(=O)O,39.4%
26,Cc1ncsc1CN1C[C@H](OCC(C)C)[C@H]2OCCC[C@H]21,-37.9%

row,Structure (SMILES),INHIBITION
1,Cc1cc2c(=O)n3c(nc2s1)CCN(C(=O)c1c(C)noc1C)CC3,41.2%
2,CN1CCCC(c2cccc(CCC(N)=O)n2)C1 (stereo unspecified),-4.51%
3,CCOC1CCN(C(=O)NCc2cccc(-n3cccn3)c2)CC1,1.98%
4,O=C(c1cccc(-c2ccc(F)cc2)c1)N1CCC2(CC1)[C@H](O)C[C@@H]2O,-8.47%
5,Cc1cc(C)n(CCC2CC(=O)Nc3cc4[nH]ncc4cc32)n1 (stereo unspecified),0.991%
6,Cc1nc([C@H]2C[C@@H]3CCN(Cc4ccc5c(c4)OCO5)C[C@H]3O2)no1,59.3%
7,O=c1c(S(=O)(=O)N2CCCCC2)cccn1Cc1cccnc1,-37.1%
8,CCOc1ccc(OCc2nc3c(c(=O)[nH]2)CCNC3)cc1,26.7%
9,CCOc1ccc(NC(=O)N2CCNC(=O)C2)c(C(F)(F)F)c1,40.2%
10,OC(CN(Cc1ccccc1)Cc1ccncc1)c1cccs1 (stereo unspecified),7.11%
11,Cc1cc(C)c2c(NCCC3(O)CCCC3)ncnc2n1,42.3%
12,Cc1ccc(-c2ncc(C(=O)N3CCC[C@H](N)C3)c(O)n2)cc1,42.2%
13,CC(C)C(=O)Nc1ccc(C(O)Cn2nc(-c3cccs3)oc2=O)cc1 (stereo unspecified),8.9%
14,Cc1c(C(=O)N[C@@H]2CC[C@@H](N3CCCC3)[C@@H]2O)[nH]c2ccc(F)cc12,29.5%
15,CCOc1nnc(CN2CCC(c3cc4ccccc4[nH]3)CC2)s1,-14.2%
16,CCc1noc(CN(C)Cc2cc(Br)ccc2OC)n1,30.9%
17,CCNc1ncc(C(=O)NCCc2csc(CSC)n2)cn1,51.8%
18,CN1[C@@H](C(=O)NCC2CC2)C[C@@H]2CN(Cc3ccoc3)C[C@@H]21,1.34%
19,CC(C)C(=O)N1CCCC1C(=O)Nc1cc(C(F)(F)F)ccc1F (stereo unspecified),20.6%
20,Cc1nc(CNC(=O)CCCc2cccs2)no1,35.9%
21,O=c1[nH]c2cn(-c3cccc(Cl)c3)c(=O)n2n1Cc1cccc(F)c1,34%
22,O=C(O)[C@@H]1CN(C(=O)NCC2CCCCC2)C[C@H]1c1ccccn1,-43.5%
23,CCN(CC1CCCO1)C(=O)Nc1cccc(Cl)c1OC (stereo unspecified),26.4%
24,Cc1cccc(-c2nccnc2C2CCN(C)CC2)c1C,54.5%
25,Cc1cc(C)n(CC2CCCN2C(=O)c2cnc3n[nH]c(C)c3c2)n1 (stereo unspecified),13.6%
26,COCc1nn(C(C)C)c2c1CCN(Cc1ccc(C)s1)C2,-6.53%

row,Structure (SMILES),INHIBITION
1,Cc1cc(C)c2cc(CNCC3CCCO3)c3nn(C)c(=O)n3c2c1 (stereo unspecified),55.2%
2,CCc1nnc2n1CC(CNc1cnc3ccccc3n1)CC2 (stereo unspecified),27.6%
3,Cc1ncsc1CN1CCOC(C)(C(N)=O)C1 (stereo unspecified),15.5%
4,Oc1ccccc1-c1n[nH]c(C2CCCO2)n1 (stereo unspecified),-3.11%
5,CC(C)N(Cc1ccccn1)C(=O)CCC(=O)c1ccc(F)cc1F,36.9%
6,Cc1ccc(C(=O)NS(C)(=O)=O)cc1I,32.3%
7,CC1CCc2n[nH]c(C(=O)N3CCc4c(nc(N(C)C)[nH]c4=O)C3)c2C1 (stereo unspecified),16.3%
8,CS(=O)(=O)N1CCO[C@@H]2CN(Cc3ccc(F)cc3)CC[C@@H]2C1,10.5%
9,CCOC1CCCN(C(=O)c2cnc3c(cnn3C3CCCC3)c2)C1 (stereo unspecified),24%
10,Cc1cccc2c1C(=O)NC(c1cnc(C3CCC3)s1)N2 (stereo unspecified),-91.5%
11,Cc1cc(Cc2ccccc2)cc(C2CCCNC2)n1 (stereo unspecified),28.5%
12,CC(=O)N1CCCC2(CCN(Cc3ccc(Cl)c(C(F)(F)F)c3)C2)C1 (stereo unspecified),-18.5%
13,CCCSc1ncc(Cl)c(C(=O)NC(CCSC)C(=O)O)n1 (stereo unspecified),26.3%
14,CCNC(=O)CCCC(=O)N1CCc2cc(Cl)cc(Cl)c2C1,-4.52%
15,Cc1cc(S(C)(=O)=O)c(C)c(S(=O)(=O)NCC2CCC2)c1,54.4%
16,Cc1cn2nc(N3CCN(Cc4cc(C)on4)CC3)sc2n1,7.08%
17,Cc1cnn(C2CCCN(C(=O)c3cc[nH]n3)C2)c1 (stereo unspecified),64.6%
18,COCCN(C)C[C@@H]1CN(c2cc(C)nc3ccccc23)C[C@@H]1CO,-34.8%
19,Cc1ccc(C(=O)N2CCC3(CC2)CC(N2CCOCC2)C3)cc1,55.7%
20,C[C@]1(O)CN(Cc2ncccc2F)CC[C@@H]1Oc1ccccc1,24.4%
21,Cc1ccn2cc(C(=O)N3CCCC(Cn4cc(CO)nn4)C3)nc2c1 (stereo unspecified),36.7%
22,Cn1c(CN2CCOC[C@H]2c2nc(C(C)(C)C)co2)nc2ccccc21,52%
23,CC(NCc1ccsc1)c1ccc2c(c1)NC(=O)CO2 (stereo unspecified),22.15%
24,Cc1nc(CN2CCCC(N(C)CCOCC(F)(F)F)C2)no1 (stereo unspecified),-13.5%
25,CNC(=O)N1C[C@@H]2C[C@H](C(=O)Nc3cccnc3)[C@H](C1)O2,54.4%
26,COc1ccc(-c2noc(C(N)CCSC)n2)cc1 (stereo unspecified),36.2%

row,Structure (SMILES),INHIBITION
1,Cc1cc(C)c(C(=O)N2CCOC(c3cccs3)C2)c(=O)[nH]1 (stereo unspecified),-18.6%
2,Cc1nc(N2CCCCC2)ncc1-c1cc(O)nc(N2CCCCC2)n1,25.1%
3,COCCCNC(=O)c1ccccc1-n1cc(CN(C)C)cn1,20.8%
4,O=C(Cn1cc(-c2ccccc2)cn1)N1CCNC1=O,-7.53%
5,CCCNC(=O)c1cc2c(c3ccccc3n2C)n1C(=O)N(C)C,26.2%
6,COc1ccccc1C1(CNc2cn[nH]c(=O)c2Cl)CC1,-22.2%
7,COc1ccc(C2CCCN2C(=O)NCCNc2ccccn2)cc1 (stereo unspecified),-21.2%
8,CN(C)CCN1CCO[C@H]2CCN(C(=O)c3cccs3)CC[C@@H]21,54.1%
9,COc1cccc(-c2noc(C3CCN(Cc4cn(C)nc4C)C3)n2)c1 (stereo unspecified),84.8%
10,Cc1nc(S(=O)(=O)N2CCCCc3ccccc32)cn1C,-49.3%
11,COc1ncc(NCc2ccc(F)cc2)cc1C(N)=O,-5.1%
12,CCOc1cccc(NC(=O)c2cc(C)on2)n1,44.1%
13,CCCC(=O)Nc1ccc2c(c1)C1(CCOCC1)CN2CCOC,52.1%
14,Cc1noc(C)c1C(=O)N1Cc2ncn(C)c2C(COCC2CC2)C1 (stereo unspecified),58.4%
15,Cc1ccc(CN2CCCC3(CCN(Cc4ccc(C)o4)C3)C2)o1 (stereo unspecified),74.7%
16,Cn1cc(CN2CCC3(CCCN3S(C)(=O)=O)CC2)cn1,53.5%
17,COC[C@]12COC[C@H]1CN(Cc1cc(OC)cc(OC)c1)C2,35.8%
18,Cc1ccc(CN2CC[C@H](c3nnc(-c4ccco4)o3)C2)cc1,-33%
19,Cc1nn2cccnc2c1C(=O)NCc1ccccc1OCC1CC1,18.3%
20,Cc1cccc(CS(=O)(=O)CC(=O)NCCCOC(C)C)c1,45%
21,Cc1nn(C)c(C)c1CN(C)C(=O)c1cc(NC(=O)C2CC2)n(C)n1,44.05%
22,CC1(C)CN(C(=O)CC2CCC2)C[C@]1(C)O,47.4%
23,Cc1ccccc1C(=O)N1CCOCC1CN(C)C (stereo unspecified),1.06%
